From PubChem BioAssay (NCI)
Compounds without any hit were thinned out: in the full panel of roughly 83,000, 20% have a hit.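 96-well plates, one dose, 48 hours. Percent growth reported; active if below 10.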 Active and inactive are the calls of the source.

Assays:
Test in all cases: NCI-60 one-dose screen, 48 h (100 = growth as untreated, 0 = no growth, -100 = all killed)
NCI-H23 lung = details: 10 µM unless noted
NCI-H226 lung = details: 10 µM unless noted
NCI-H322M lung = details: 10 µM unless noted
HOP-62 NSCLC = details: 10 µM unless noted
NCI-H460 lung = details: 10 µM unless noted
HOP-92 NSCLC = details: 10 µM unless noted
NCI-H522 lung = details: 10 µM unless noted
A549/ATCC NSCLC = details: 10 µM unless noted
786-0 renal = details: 10 µM unless noted
COLO 205 colon = details: 10 µM unless noted
DU-145 prostate = details: 10 µM unless noted
K-562 leukemia = details: 10 µM unless noted
MALME-3M melanoma = details: 10 µM unless noted
MDA-MB-231 breast = details: 10 µM unless noted
RXF 393 renal = details: 10 µM unless noted
SF-268 CNS = details: 10 µM unless noted
SF-295 CNS = details: 10 µM unless noted
SF-539 CNS = details: 10 µM unless noted
UACC-257 melanoma = details: 10 µM
M14 melanoma = details: 10 µM unless noted

Measured: growth

COc1cc(/C=C\c2cc(OC)c(OC)c(OC)c2)cc(N/C=C\C(=O)c2c[nH]c3ccccc23)c1OC
inactive: NCI-H23 lung 60.5% | NCI-H226 lung 65.5% | NCI-H322M lung 80.4% | HOP-62 NSCLC 83% | NCI-H460 lung 82.6% | HOP-92 NSCLC 48.4% | A549/ATCC NSCLC 84.3% | DU-145 prostate 41.7% | SF-268 CNS 72% | SF-295 CNS 55.8% | UACC-257 melanoma 33.4% | M14 melanoma 52.9%
active: NCI-H522 lung -76.9% | 786-0 renal -5.56% | COLO 205 colon -77.2% | K-562 leukemia -9.37% | MALME-3M melanoma -58.2% | MDA-MB-231 breast -12% | RXF 393 renal -35.3% | SF-539 CNS -95.2%

Cc1nc(Nc2cccnc2)sc1C(=O)/C=C/c1ccc(F)cc1
inactive: NCI-H23 lung 82.3% | NCI-H226 lung 55.7% | NCI-H322M lung 47.9% | HOP-62 NSCLC 30.4% | NCI-H460 lung 59.8% | HOP-92 NSCLC 88.6% | NCI-H522 lung 52% | A549/ATCC NSCLC 25.2% | 786-0 renal 13.8% | COLO 205 colon 56.4% | K-562 leukemia 11.4% | MALME-3M melanoma 88.1% | MDA-MB-231 breast 89.2% | RXF 393 renal 18.1% | SF-268 CNS 42.1% | SF-295 CNS 42.4% | SF-539 CNS 18.2% | UACC-257 melanoma 73.5% | M14 melanoma 25.5%
active: DU-145 prostate 9.5%

CCOC(=O)C1=C(C)NC(=O)NC1c1ccc(OCC(=O)N/N=C/c2ccc(Cl)cc2)cc1 (stereo not given)
inactive: NCI-H23 lung 105% | NCI-H226 lung 95.8% | NCI-H322M lung 87.5% | HOP-62 NSCLC 89.9% | NCI-H460 lung 101% | HOP-92 NSCLC 90.1% | NCI-H522 lung 81.2% | A549/ATCC NSCLC 77% | 786-0 renal 97.6% | COLO 205 colon 105% | DU-145 prostate 106% | K-562 leukemia 94.9% | MALME-3M melanoma 101% | MDA-MB-231 breast 98.7% | RXF 393 renal 95.6% | SF-268 CNS 95.1% | SF-295 CNS 99.5% | SF-539 CNS 91.3% | UACC-257 melanoma 68.7% | M14 melanoma 94.6%

Cc1ccc(C(=O)c2sc3nc4c(cc3c2N)CCCC4)c(C)c1
active: NCI-H522 lung -0.883% | COLO 205 colon 3.68% | DU-145 prostate 6.18% | RXF 393 renal -16% | SF-295 CNS -4.3% | SF-539 CNS -25%
inactive: NCI-H23 lung 35.1% | NCI-H226 lung 60.1% | NCI-H322M lung 29.5% | HOP-62 NSCLC 39.6% | NCI-H460 lung 14% | HOP-92 NSCLC 27.4% | A549/ATCC NSCLC 19.2% | 786-0 renal 35.2% | K-562 leukemia 11.9% | MALME-3M melanoma 27% | MDA-MB-231 breast 21.3% | SF-268 CNS 44.1% | UACC-257 melanoma 57.6% | M14 melanoma 30.6%

CN(C)c1ccc(-c2ccc(-c3ccc(C(=N)N)cn3)o2)cc1
active: NCI-H322M lung -0.109% | HOP-62 NSCLC -69.8% | NCI-H460 lung -86.8% | HOP-92 NSCLC -61.2% | NCI-H522 lung -72.9% | A549/ATCC NSCLC -48.7% | 786-0 renal -66.6% | COLO 205 colon -93.7% | DU-145 prostate -65.2% | K-562 leukemia -46.7% | MALME-3M melanoma -75.5% | MDA-MB-231 breast -84.4% | RXF 393 renal -81% | SF-268 CNS -49.2% | SF-295 CNS -69.7% | SF-539 CNS -87.4% | UACC-257 melanoma -83.8% | M14 melanoma -74.4%
inactive: NCI-H23 lung 20.9% | NCI-H226 lung 21.3%

COc1ccc(/C=C/C(=O)c2cc(OC)c(OC)c(OC)c2)cc1OCc1cn(Cc2ccc(F)cc2)nn1
active: HOP-62 NSCLC 4.52% | K-562 leukemia 7.36% | SF-539 CNS 6.59%
inactive: NCI-H23 lung 103% | NCI-H226 lung 76.8% | NCI-H322M lung 33.6% | NCI-H460 lung 95.8% | HOP-92 NSCLC 55.9% | NCI-H522 lung 26.4% | A549/ATCC NSCLC 29.7% | 786-0 renal 49.3% | COLO 205 colon 66.4% | DU-145 prostate 59.3% | MALME-3M melanoma 92.1% | MDA-MB-231 breast 81.8% | RXF 393 renal 72.2% | SF-268 CNS 79.3% | SF-295 CNS 68.4% | UACC-257 melanoma 98.3% | M14 melanoma 87.7%

COc1cccc(/C=C/C(=O)c2sc(Nc3ccc(O)cc3)nc2C)c1
inactive: NCI-H23 lung 92.3% | NCI-H226 lung 107% | NCI-H322M lung 93.5% | HOP-62 NSCLC 107% | NCI-H460 lung 105% | HOP-92 NSCLC 107% | NCI-H522 lung 24.9% | A549/ATCC NSCLC 88.2% | 786-0 renal 80.2% | COLO 205 colon 115% | DU-145 prostate 94.9% | K-562 leukemia 79.1% | MALME-3M melanoma 95% | MDA-MB-231 breast 105% | RXF 393 renal 84.6% | SF-268 CNS 61.2% | SF-295 CNS 104% | SF-539 CNS 74.5% | UACC-257 melanoma 85% | M14 melanoma 95.4%

COc1cccc(-c2nc3sccn3c2-c2ccnc(NCCCNS(=O)(=O)c3ccc(F)cc3)n2)c1
inactive: NCI-H23 lung 16.2% | NCI-H226 lung 13.7% | NCI-H322M lung 64.7% | HOP-62 NSCLC 82.4% | NCI-H460 lung 40.3% | HOP-92 NSCLC 61.5% | NCI-H522 lung 14% | A549/ATCC NSCLC 41.6% | 786-0 renal 44.1% | COLO 205 colon 17.1% | DU-145 prostate 27.7% | K-562 leukemia 16.6% | MALME-3M melanoma 32.4% | MDA-MB-231 breast 53.2% | RXF 393 renal 55% | SF-268 CNS 37% | SF-295 CNS 24.7% | SF-539 CNS 66.7% | UACC-257 melanoma 55.2% | M14 melanoma 18.1%
